High-throughput results from PubChem.
In the library only some 8.1% were active in any assay of this set; here they are far more common.
MCF10A rereplic = A quantitative high throughput screen for small molecules that induce DNA re-replication in MCF 10a normal breast cells; MCF 10A DNA re-replication, Hoechst nuclear intensity, 48 h; Potency, µM (highest dose often 46.1 µM), inactives show top-dose activity, positive = re-replication, hits mostly activators; 350,000 tested, 2.9% active; AID 624296, 2012; note: % of control where 0% means no effect; nearly all actives have a fitted effect of over 50% in size
KB-3-1 tox = qHTS assay for MDR1-selective chemotherapeutics: Primary screen using the parental adenocarcinoma cell KB-3-1 | KB-3-1 viability, CellTiter-Glo ATP luminescence, 72 h | Potency, µM (series often up to 46.1 µM), usual class: cytotoxic | 400,000 tested, 1.4% active | AID 1347075, 2019; note: % is set by controls: 0 for no effect and ±100 for the full control effect; nearly all actives have a fitted effect of over 60% in size
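Cytotoxicity in the drug-sensitive parental line KB-3-1 was scored as loss of CellTiter-Glo luminescence following 72 h incubation with compound. Values come from curve fitting of normalized concentration-response data.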
ELG1 DNA repair = qHTS screen for small molecules that inhibit ELG1-dependent DNA repair in human embryonic kidney (HEK293T) cells expressing luciferase-tagged ELG1. HEK293T ELG1-luciferase reporter, luminescence, 16 h; DNA damage induced by 5-fluorouridine. Potency, µM (series often up to 46.1 µM), without a hit: top-dose activity change, negative = inhibition, actives largely listed as inhibitors. 330,000 tested, 2.3% active. AID 504467, 2011; note: % is set by controls: 0 for no effect and ±100 for the full control effect; nearly all actives have a fitted effect of over 55% in size
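In this reporter screen, reduction of luminescence relative to DMSO vehicle indicated activity. Compounds and 5-fluorouridine were added together to 2,000 cells per well, incubated for 16 hr at 37 °C, then developed with ONE-Glo.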
KB-V1 MDR tox = qHTS assay for MDR1-selective chemotherapeutics: Primary screen using the drug-selected MDR subline cells KB-V1; KB-V1 MDR cells viability, CellTiter-Glo, 72 h; Potency, µM (titrated, usually from 46.1 µM), hits mostly cytotoxic; 400,000 tested, 3.4% active; AID 1347076, 2019; note: % is set by controls: 0 for no effect and ±100 for the full control effect; nearly all actives have a fitted effect of over 60% in size
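KB-V1, DMEM (no phenol red) + 10% FBS; cpd pin-transferred, titration series; 72 h, 37 degrees C; CellTiter-Glo, luminescence. Data normalized, curve-fit.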
SW480 rereplic = A quantitative high throughput screen for small molecules that induce DNA re-replication in SW480 colon adenocarcinoma cells. SW480 DNA re-replication, Hoechst DNA content imaging, 48 h. Potency, µM (top dose mostly 46.1 µM), for inactives: at the top dose re-replication activation, hits mostly activators. 340,000 tested, 1.8% active. AID 624297, 2012; note: % of control where 0% means no effect; nearly all actives have a fitted effect of over 55% in size
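SW480 cells exposed to compounds for 48 hr at 37 C, 5% CO2, then Hoechst-stained 40 min. Nuclear DNA content imaged by fluorescence scanning (405 nm excitation, 500-530 nm emission); re-replication scored as increased high-intensity nuclei.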
The depositor's hits bear a star; [ ] = another dose, or the depositor's remark. Calls come from the whole dose curve; as a rule, active = well fitted curve in the direction sought with a large enough effect; inconclusive = small, poorly fitted or top-dose-only effect, or another doubt; inactive = no such curve, though single readings can be large; an effect the other way counts as inactive or inconclusive. Potency is the fitted concentration of half-maximal effect.

O=C1C=C(Nc2ccccc2)C(=O)c2ccccc21 was read as MCF10A rereplic 4%, KB-3-1 tox inconclusive, ELG1 DNA repair inconclusive, KB-V1 MDR tox inconclusive and SW480 rereplic inconclusive.
For Cc1nn(Cc2ccccc2)c(Cl)c1C(=O)OCc1nnc(-c2ccccc2)o1 the results were MCF10A rereplic inconclusive, KB-3-1 tox inactive, ELG1 DNA repair inconclusive, KB-V1 MDR tox 7.3µM* and SW480 rereplic -1%.
`Cc1nn(-c2nc3ccccc3[nH]2)c(=O)c2ccccc12` gave MCF10A rereplic 30%, KB-3-1 tox 1.3µM*, ELG1 DNA repair inconclusive, KB-V1 MDR tox 5.8µM* and SW480 rereplic 3%.
Screening COc1ccc(-c2cc(NC=O)c3ncc(-c4cccc(C(=O)NCCN(C)C)c4)n3c2)cc1 returned KB-3-1 tox inactive and KB-V1 MDR tox inactive.
For CC#CC[N+](C)(C)CCCCCCCCCCCC the results were MCF10A rereplic inconclusive, KB-3-1 tox inconclusive, ELG1 DNA repair -20%, KB-V1 MDR tox inactive and SW480 rereplic inconclusive.
Screening O=C(CSc1ccc(Cl)cc1)N/N=C/c1ccc([N+](=O)[O-])o1 returned MCF10A rereplic 9.2µM*, KB-3-1 tox inactive, ELG1 DNA repair 6%, KB-V1 MDR tox inactive and SW480 rereplic 21µM*.
Screening CCCN(CC(=O)Nc1cc(Cl)cc(Cl)c1)CC(=O)Nc1ccc(F)c(F)c1F returned MCF10A rereplic inconclusive, KB-3-1 tox inactive, ELG1 DNA repair inconclusive, KB-V1 MDR tox 23µM* and SW480 rereplic inconclusive.
`COc1ccc(NC(=O)CN(c2cccc(C)c2C)S(=O)(=O)c2ccccc2)cc1OC` gave KB-3-1 tox inactive and KB-V1 MDR tox inconclusive.
Screening COc1ccc(/C=C/C(=O)c2ccc(C(=O)/C=C/c3ccc(OC)c(OC)c3)cc2)cc1OC returned MCF10A rereplic 6.5µM*, KB-3-1 tox inconclusive, ELG1 DNA repair inconclusive, KB-V1 MDR tox inactive and SW480 rereplic 8.2µM*.
For Cc1cccc(C(CC(=O)NCc2ccco2)c2ccccc2)c1O (stereo unspecified) the results were MCF10A rereplic 3%, KB-3-1 tox inactive, ELG1 DNA repair -16%, KB-V1 MDR tox inactive and SW480 rereplic -41%.
For CCCc1c(C(=O)N/N=C(\C)c2ccccn2)nnn1-c1nonc1N the results were KB-3-1 tox 5.8µM* and KB-V1 MDR tox inconclusive.
For CCOc1ccc(Cn2c3ccc(OC)cc3c3nc4ccccc4nc32)cc1OC the results were MCF10A rereplic 7.3µM*, KB-3-1 tox inactive, ELG1 DNA repair 1%, KB-V1 MDR tox inactive and SW480 rereplic inconclusive.
For CNc1c(-n2cc(C(=O)OC)c(C(=O)OC)c2C(=O)OC)c(=O)n(C)c(=O)n1C the results were MCF10A rereplic 1%, KB-3-1 tox inactive, ELG1 DNA repair 0%, KB-V1 MDR tox inactive and SW480 rereplic -1%.
`CC(C)c1cccc(-c2ccc3c(c2)S(=O)(=O)c2cccc(C(=O)NCc4ccccc4Cl)c2C3=O)c1` gave MCF10A rereplic inconclusive, KB-3-1 tox 6.5µM*, ELG1 DNA repair 25%, KB-V1 MDR tox inactive and SW480 rereplic -97%.
Screening Cc1cc(C(=O)Nc2ccccc2C(=O)O)c(C)o1 returned MCF10A rereplic 0%, KB-3-1 tox inactive, ELG1 DNA repair -6%, KB-V1 MDR tox inactive and SW480 rereplic -2%.
`CCN1CCN(C(=O)c2c(-c3ccccc3)noc2C)CC1` gave MCF10A rereplic 0%, KB-3-1 tox inactive, ELG1 DNA repair 15%, KB-V1 MDR tox inactive and SW480 rereplic -4%.
Screening O=C(CCn1c(=O)c2ccccc2n(CC(=O)Nc2ccc(F)cc2)c1=O)NCCc1ccccc1 returned KB-3-1 tox inactive and KB-V1 MDR tox inactive.
For CC(C)n1c(SCC(=O)NCc2ccco2)nc2c1c(=O)n(C)c(=O)n2C the results were MCF10A rereplic 16µM*, KB-3-1 tox inactive, ELG1 DNA repair 1%, KB-V1 MDR tox inactive and SW480 rereplic -2%.
For Cc1ccccc1Cn1nc(C)c(NC(=O)C2(C)CC2(Cl)Cl)c1C (stereo unspecified) the results were MCF10A rereplic 7%, KB-3-1 tox inactive, ELG1 DNA repair -8%, KB-V1 MDR tox inconclusive and SW480 rereplic 18µM*.
`C=C1C(=O)O[C@H]2C[C@H]1[C@@H](OC(C)=O)C/C(C)=C/CC/C(C)=C\CC[C@]2(C)O` gave MCF10A rereplic inconclusive, KB-3-1 tox inactive, KB-V1 MDR tox inactive and SW480 rereplic 23µM*.
Screening Cc1cc2nc(-c3ccc(Cl)cc3)c(CC(C)(C)C)n2c(C)c1Br returned KB-3-1 tox inactive and KB-V1 MDR tox inactive.
`Cc1ccc(C(=O)NC(C)CCc2ccccc2)cc1S(=O)(=O)N1CCOCC1` (stereo unspecified) gave MCF10A rereplic 10%, KB-3-1 tox inactive, ELG1 DNA repair 18µM*, KB-V1 MDR tox inactive and SW480 rereplic -1%.
For Cc1ccc(NC(=O)CSc2nn(-c3ccc(Cl)cc3)c(=S)s2)cc1S(=O)(=O)N(C)C the results were MCF10A rereplic 13%, KB-3-1 tox inconclusive, ELG1 DNA repair 15µM* and KB-V1 MDR tox 21µM*.
`COc1ccc(Cn2nnnc2CN2CCc3ccccc32)cc1` gave MCF10A rereplic 9%, KB-3-1 tox inactive, ELG1 DNA repair 11%, KB-V1 MDR tox inactive and SW480 rereplic 23µM*.
Screening CCN(c1ccc(NS(=O)(=O)c2cc(Cl)ccc2Cl)cc1)C(C)C returned MCF10A rereplic 23µM*, KB-3-1 tox inconclusive, ELG1 DNA repair -2%, KB-V1 MDR tox inconclusive and SW480 rereplic inconclusive.
For Cc1cc(Br)cn2c(Cc3ccccc3)c(-c3ccccc3)nc12 the results were KB-3-1 tox inconclusive and KB-V1 MDR tox inactive.
COc1ccc(S(=O)(=O)N2CCc3ccccc32)cc1C(=O)N1CCOCC1 was read as MCF10A rereplic 14%, KB-3-1 tox inactive, ELG1 DNA repair 14%, KB-V1 MDR tox inactive and SW480 rereplic -413%.
CCOc1ccc(N(CC(=O)Nc2ccccc2OC)S(=O)(=O)c2ccccc2)cc1 was read as MCF10A rereplic inconclusive, KB-3-1 tox 4.6µM*, ELG1 DNA repair inconclusive, KB-V1 MDR tox 1µM* and SW480 rereplic 2.3µM*.
